Test [1] in a line: Quantitative High-Throughput drug screen in 47 multiple myeloma cell lines against the NCATS MIPE library collection: H1112_PLB cell viability assay (AID 1918967; note: nearly all actives have a fitted effect of over 30% in size). As to conditions: H1112 myeloma cells viability, ATP luminescence, 48 h; series mostly up to 45.8 µM. In short, it runs like this: (§1)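 Primary qHTS used for cherry-picking: cells at 500/well, library compounds for 48 h (37C, 5% CO2), luminescent ATP assay.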

A short description of test [2]: Quantitative High-Throughput drug screen in 47 multiple myeloma cell lines against the NCATS MIPE library collection: Karpas25_ECACC cell viability assay (AID 1918968; note: nearly all actives have a fitted effect of over 35% in size). The conditions noted are these: Karpas25 myeloma viability, CellTiter-Glo ATP, 48 h. An excerpt:
(§2) PI: Beverly A. Mock Ph.D.
(§3) Laboratory of Cancer Biology and Genetics,
(§4) Center for Cancer Research, National Cancer Institute,
(§5) National Institute of Health, Bethesda, Maryland
(§6) Drug resistance and disease progression are common in multiple myeloma (MM) patients, underscoring the need for new therapeutic combinations. […] We hypothesized that effective combinations would reduce MYC expression and enhance p16 activity. […] These preclinical data identify potentially useful drug combinations for evaluation in drug-resistant MM and reveal potential mechanisms of combined drug sensitivity.
(§7) Described herein is the primary MIPE qHTS used to cherrypick compounds. Validated compounds were then further tested for potential synergistic activiy.
(§8) [1] Peat TJ, Gaikwad SM, Dubois W, Gyabaah-Kessie N, Zhang S, Gorjifard S, Phyo Z, Andres M, Hughitt VK, Simpson RM, Miller MA, Girvin AT, Taylor A, Williams D, D'Antonio N, Zhang Y, Rajagopalan A, Flietner E, Wilson K, Zhang X, Shinn P, Klumpp-Thomas C, McKnight C, Itkin Z, Chen L, Kazandijian D, Zhang J, Michalowski AM, Simmons JK, Keats J, Thomas CJ, Mock BA. Drug combinations identified by high-throughput screening promote cell cycle transition and upregulate Smad pathways in myeloma. Cancer Lett. 2023 Aug 1;568:216284. doi: 10.1016/j.canlet.2023.216284. Epub 2023 Jun 24. PMID: 37356470; PMCID: PMC10408729.
(§9) SEQUENCE No. (e.g., 1, 2, 3, etc.); […] (e.g., Cells, Incubation, Reagent, etc.); VALUE and DESCRIPTION.
(§10) 1; Cells; 5 uL; white, solid bottom 1536-well Greiner assay plate.
(§11) 2; Compounds; 23 nL; Kalypsis pin tool (Wako USA) equipped with a 1536-well pin head to transfer to the assay plates.
(§12) 3; Incubation; 48 hours; 37C incubation.
(§13) 4; Reagent;5uL; CellTiter Glo (Promega).
(§14) 5; Detector; 425V; Luminescence; Viewlux PerkinElmer. […]
(§15) 1. […] Briefly, the corresponding myeloma cell lines were screened in 1,536-well plates with 500 cells, 5-uL per well for inhibition of cell viability (assessed by measuring ATP levels with CellTiterGlo). […]
(§16) 5. Signal was measured as median relative luminescence units on a ViewLux (PerkinElmer) multiplate reader. […]
(In general: In ATP-based viability assays light output follows the ATP content of the culture.)

The nature of test [3]: Quantitative High-Throughput drug screen in 47 multiple myeloma cell lines against the NCATS MIPE library collection: KMS27_JCRB cell viability assay (AID 1918970). Note: nearly all actives have a fitted effect of over 30% in size. The conditions noted are these: KMS27 myeloma cells, CellTiter-Glo ATP viability, 48 h; series mostly up to 45.8 µM.
Description: as §2, §3, §4, §5, §6, §7
[1] Peat TJ, Gaikwad SM, Dubois W, Gyabaah-Kessie N, Zhang S, Gorjifard S, Phyo Z, Andres M, Hughitt VK, Simpson RM, Miller MA, Girvin AT, Taylor A, Williams D, D'Antonio N, Zhang Y, Rajagopalan A, Flietner E, Wilson K, Zhang X, Shinn P, Klumpp-Thomas C, McKnight C, Itkin Z, Chen L, Kazandijian D, Zhang J, Michalowski AM, Simmons JK, Keats J, Thomas CJ, Mock BA. Drug combinations identified by high-throughput screening promote cell cycle transition and upregulate Smad pathways in myeloma. […] Epub 2023 Jun 24. PMID: 37356470; PMCID: PMC10408729.
as §9, §10, §11, §12, §13
5; Detector; 425V; Luminescence; Viewlux PerkinElmer.
NOTES (numbers refer to Sequence numbers above)
as §15, §16

Test [4] can be described thus: Quantitative High-Throughput drug screen in 47 multiple myeloma cell lines against the NCATS MIPE library collection: KMS12BM_JCRB cell viability assay (AID 1918971). Note: nearly all actives have a fitted effect of over 35% in size. The conditions noted are these: KMS12BM myeloma viability, CellTiter-Glo ATP, 48 h; series mostly up to 45.8 µM.
Description: as §2, §3, §4, §5, §6, §7, §8, §9, §10, §11, §12, §13, §14, §15, §16

The nature of test [5]: Quantitative High-Throughput drug screen in 47 multiple myeloma cell lines against the NCATS MIPE library collection: KMS12PE_JCRB cell viability assay (AID 1918972). Note: nearly all actives have a fitted effect of over 30% in size. As to conditions: KMS12PE myeloma viability, CellTiter-Glo ATP, 48 h; series mostly up to 45.8 µM. In short, it runs like this: (§17)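 Steps: seed 500 cells per well; pin-transfer MIPE 4.0 library; incubate 48 h at 37C, 5% CO2, humidified; add CellTiter-Glo, 5 min room temperature; read luminescence.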

Test [6] in a line: Quantitative High-Throughput drug screen in 47 multiple myeloma cell lines against the NCATS MIPE library collection: JJN3_DSMZ cell viability assay (AID 1918966; note: nearly all actives have a fitted effect of over 50% in size). As to conditions: JJN3 myeloma cells viability, CellTiter-Glo ATP, 48 h; series mostly up to 45.8 µM. A digest of the protocol: as §1
A short description of test [7]: Quantitative High-Throughput drug screen in 47 multiple myeloma cell lines against the NCATS MIPE library collection: KMS20_JCRB cell viability assay (AID 1918973). Note: nearly all actives have a fitted effect of over 45% in size. The conditions noted are these: CellTiter-Glo ATP, 48 h; series mostly up to 45.8 µM. In short, it runs like this:
as §1

Test [8] can be described thus: Quantitative High-Throughput drug screen in 47 multiple myeloma cell lines against the NCATS MIPE library collection: INA6_PLB cell viability assay (AID 1918965; note: nearly all actives have a fitted effect of over 55% in size). As to conditions: INA6 myeloma viability, CellTiter-Glo ATP luminescence, 48 h. In short, it runs like this: as §17
A short description of test [9]: Quantitative High-Throughput drug screen in 47 multiple myeloma cell lines against the NCATS MIPE library collection: KMS21BM_JCRB cell viability assay (AID 1918974). The conditions noted are these: ATP luminescence, 48 h. A digest of the protocol:
as §1

The nature of test [10]: Quantitative High-Throughput drug screen in 47 multiple myeloma cell lines against the NCATS MIPE library collection: KMS26_JCRB cell viability assay (AID 1918975). Note: nearly all actives have a fitted effect of over 45% in size. As to conditions: KMS26 myeloma cells viability, CellTiter-Glo ATP, 48 h. In short, it runs like this: as §17

Results filed as inconclusive are left out. The source made the active and inactive calls. Calls come from the whole dose curve; as a rule, active = well fitted cell-killing curve with a large enough effect; inconclusive = small, poorly fitted or top-dose-only effect, or effect the other way; inactive = no such curve, though single readings can be large or run the other way.
Potency is the fitted concentration of half-maximal effect.

Consider `COC(=O)C1=CCCN(C)C1`, for which the Potency entry in test [1], in test [4] and in test [5] was “inactive” in each case. Moreover, the Potency in test [2] was 5.9 µM (active); in [3] it was 3 nM (active).

Consider `COc1ccc(C(=O)N2CCCC2=O)cc1`, for which the Potency entry in test [6], in test [1], in [4], in test [5] and in test [7] was “inactive” in each case. Besides, in test [2], the Potency was 0.935 µM (active).

As for `O=C(O)c1nn(Cc2ccc(Cl)cc2Cl)c2ccccc12`, the Potency result in test [6], in test [1], in [3] and in test [5] was “inactive” throughout.

Take `C[C@@H]1C[C@@H]([C@H](O)CC2CC(=O)NC(=O)C2)C(=O)[C@@H](C)C1`: the Potency was 118 nM (active) in test [8]; 187 nM (active) in test [6]; 1.05 µM (active) in [1]; 1.05 µM (active) in test [2]; 1050 nM (active) in test [3]; 209 nM (active) in test [4]. In addition, the Potency was 418 nM (active) in test [5], 1.66 µM (active) in test [7], 526 nM (active) in test [9] and 132 nM (active) in [10].

Source of the values: PubChem BioAssay (NCATS).
